# In PubChem BioAssay (NCATS):
# Results filed as inconclusive are left out. Active and inactive are the calls of the source. The call rests on the fitted dose curve; in most records, active means well fitted curve in the direction sought with a large enough effect; inconclusive means small, poorly fitted or top-dose-only effect, or another doubt; inactive means no such curve, though single readings can be large or run the other way.
# Target: Ferritin light chain (Equus caballus) (UniProt P02791)
# Sequence (P02791 2-175 limits assumed): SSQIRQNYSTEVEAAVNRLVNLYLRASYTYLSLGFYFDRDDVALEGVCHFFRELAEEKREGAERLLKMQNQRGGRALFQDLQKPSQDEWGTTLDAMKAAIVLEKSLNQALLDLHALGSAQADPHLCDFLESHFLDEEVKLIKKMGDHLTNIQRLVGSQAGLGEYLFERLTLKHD
# Assay: qHTS Validation Assay for Identification of Novel General Anesthetics (AID 2323)
# Details: horse apoferritin, anesthetic-site fluorescent probe displacement; series mostly up to 76.9 µM
# In short: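 10 uM horse-spleen apoferritin + 1-AMA (50% saturated, PBS); cpd pin-transferred, 10 min RT. Ex 380/Em 535 nm endpoint. Activity normalized between free 1-AMA and 1-AMA/apoferritin; 4-parameter Hill fit of concentration-response.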
row,Structure (SMILES),outcome
1,CC(N=C(NC#N)Nc1ccncc1)C(C)(C)C (stereo not given),inactive
2,Cc1ccc(/C(=C\CN2CCCC2)c2ccccn2)cc1,inactive
3,CCN(CC)CCOCCOC(=O)C1(c2ccccc2)CCCC1,inactive
4,Cc1nc2ccccn2c(=O)c1CCN1CCC(C(=O)c2ccc(F)cc2)CC1,inactive
5,COC(=O)[C@@H](N)Cc1ccc(O)c(O)c1,inactive
6,CCCN1C[C@H](CSC)C[C@@H]2c3cccc4[nH]cc(c34)C[C@H]21,inactive
7,Cc1scc2c1N(C(=O)CN1CCN(C)CC1)c1ccccc1NC2=O,inactive
8,C[C@]12CCC(=O)C=C1CC[C@@H]1[C@@H]2CC[C@@]2(C)[C@H]1CC[C@]2(O)C(=O)CO,inactive
9,CN(C)C/C=C(/c1ccc(Br)cc1)c1cccnc1,inactive
10,CN(C(=O)CCCOc1ccc2[nH]c(=O)ccc2c1)C1CCCCC1,inactive
11,NC(N)=N/N=C/c1c(Cl)cccc1Cl,inactive
12,CCn1nc(C(=O)O)c(=O)c2cc3c(cc21)OCO3,inactive
13,CCOC(=O)c1cnc2c(cnn2CC)c1NN=C(C)C,inactive
14,CNCCCN1c2ccccc2CCc2ccccc21,inactive
15,CSc1ccc(C(=O)c2[nH]c(=O)[nH]c2C)cc1,inactive
